# Inconclusive results are not listed. Activity calls are given as the source filed them.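 How the source made its calls, unless noted: active means inhibition over a set limit, the all-compound mean plus 3 SD, in both replicate runs; inconclusive means over that limit in just one replicate run; inactive means at or under that limit in both runs.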
# What was measured:
# [1] = reducers of endogenous Her2 protein level, primary screen, SKBR3 breast tumor cells, AlphaScreen, ATP viability (AID 461;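 active means Her2 level under about 52% in both replicate screens, with viability over 70% of control, limit read from the data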;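 on Her2 level: lower value means less Her2 protein in the cells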;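 on viability: percent of carrier control wells set as 100% viability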); conditions: 18-24 h, measured here: SKBR3 viability, ATP luminescence, at 10 µM
# [2] = target: Receptor tyrosine-protein kinase erbB-2 (Homo sapiens) (UniProt P04626); experiment: as above; conditions: 18-24 h, at 10 µM, stronger effect = lower value
# [3] = SK-BR-3 cell growth inhibitors, pilot screen, 24 h, human (AID 572;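 active means viability at or below 10% of carrier control in both of two separate runs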;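 further: compound exposure lasted between 18 and 24 h rather than exactly 24 h; 100% = carrier-treated control wells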); conditions: SK-BR-3 viability, CellTiter-Glo luminescence, at 10 µM, stronger effect = lower value
# [4] = HUVEC growth inhibition – cell-based, human, primary screen (AID 575;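 active means viability at or below 30% in both replicate assays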;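 further: 100% = median of untreated cell wells with 0.1% DMSO on each plate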); conditions: HUVEC proliferation, CellTiter-Glo luminescence, 72 h; at 10 µM; stronger effect = lower value
# [5] = growth inhibitors of H69AR lung tumor, primary screen, human, duplicate replicates (AID 580;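 active means viability at or under a set limit in both replicates, limit being median viability minus 3 SD, cut at about 48% in these data, passing the limit was not always enough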;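 further: 100% = mean luminescence of untreated wells and 0% = no signal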); conditions: H69AR lung tumor cells viability, ATP luminescence, 72 h; at 10 µM; stronger effect = lower value
# [6] = reversal of MRP1-mediated doxorubicin resistance, pilot screen, H69AR cells, doxorubicin co-treatment (AID 601;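 active means viability loss from added drug above about 55%, and viability with drug at most 40%, in both replicates, limit read from the data, passing the limit was not always enough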); conditions: CellTiter-Glo, 72 h, at 10 µM; for differential viability (reversal): stronger effect = higher value
# [7] = 384-well plate pilot, post-Golgi transport modulator project, inhibition of yeast transport mutant growth (AID 636; in the data active means inhibition above about 31%); conditions: absorbance 615 nm, about 18 h, stronger effect = higher value
# [8] = growth suppression of yeast trafficking mutant, preliminary HTS, modulators of trafficking downstream of Golgi apparatus project, 1536-format plate, OD 615 nm (AID 637; in the data active means inhibition above about 30%); conditions: yeast transport mutant growth, absorbance 615 nm, 18 h; stronger effect = higher value
# [9] = OD615 S. cerevisiae growth inhibition, permissive medium, pilot counter-assay, permissive growth control for S. cerevisiae lifespan shortening project (AID 705;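 active means growth inhibition above 25% in both replicates, a cutoff set 3 SD above the mean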); conditions: OD615, 24 h, at 10 µM, stronger effect = higher value
# [10] = Restrictive medium S. cerevisiae growth inhibition, OD615, pilot screen of yeast lifespan reduction project, restrictive growth control (AID 706;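 active means growth inhibition above a set limit, 3 SD over mean compound inhibition, in both replicates, cut at about 43% in these data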;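 further: modified DeaD lifespan yeast strain shifted to restrictive glucose medium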); conditions: OD615, 48 h, at 10 µM, stronger effect = higher value
# [11] = viability gain of MRP-1-high H69AR cells under doxorubicin, pilot screen, MRP-1 activator project, CellTiter-Glo, duplicate (AID 807;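 active means viability increase at or above a cutoff of the median across tested compounds plus 3 SD, cut at about 8.5% in these data, passing the limit was not always enough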;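 further: compound pretreatment 18-22 h then 72 h combined with doxorubicin; 0% = doxorubicin alone and 100% = vehicle without doxorubicin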); conditions: H69AR viability with doxorubicin, CellTiter-Glo luminescence; at 10 µM; stronger effect = higher value
# [12] = growth suppression of beta-catenin knockout HCT116, pilot screen, human colon tumor cells (AID 823;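 active means cell viability at or below a set limit in both duplicate runs, the limit being the all-compound median minus 4 SD, cut at about 23% in these data, passing the limit was not always enough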;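 further: 0% = wells killed by 20 µM Hyamine and 100% = untreated DMSO cell wells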); conditions: CellTiter-Glo, 60 h, at 10 µM, stronger effect = lower value
# [13] = growth suppression of PTEN-deleted HCT116, pilot screen, cell-based, HCT116 clonal line, CellTiter-Glo (AID 824;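 active means viability at or below 27.92% in each of two runs, the all-compound median minus 4 SD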;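 further: 0% = 20 µM Hyamine control and 100% = vehicle cell control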); conditions: 60 h, at 10 µM, stronger effect = lower value
# [14] = inhibitors of the yeast RAM network, pilot screen, dse1pr::URA3 reporter, 5-FOA selection (AID 869);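 further: 0% = DMSO wells with no growth and 100% = 10 µM 1-NA-PP1 with full growth; RAM network block rescues cells from 5-FOA so hits raise OD615 growth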; conditions: S. cerevisiae dse1pr::URA3 5-FOA growth, OD615, 2 d; at 10 µM; stronger effect = higher value; strain carries analog-sensitive mutant Cbk1 kinase
# [15] = RAM signaling pathway blockade in yeast – S. cerevisiae, Pdr1DBD-CYC8 efflux-inhibited sensitized strain, primary screen (AID 1298;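 active means RAM network inhibition above 8.4% in each of two replicates, 3 SD over the compound average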;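 further: 0% = DMSO untreated cells without growth and 100% = 10 µM 1-NA-PP1 full growth; higher means more yeast growth rescued from 5-FOA killing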); conditions: S. cerevisiae cbk1-as DSE1-URA3 strain, 5-FOA growth OD615, 2 d; at 50 µM; stronger effect = higher value
# [16] = H69AR cells + 2 uM doxorubicin, measured here: viability with 2 uM doxorubicin, stronger effect = lower value
# [17] = H69AR cells, compound alone cytotoxicity
# Receptor tyrosine-protein kinase erbB-2 (Homo sapiens), sequence (P04626 whole entry, looked up): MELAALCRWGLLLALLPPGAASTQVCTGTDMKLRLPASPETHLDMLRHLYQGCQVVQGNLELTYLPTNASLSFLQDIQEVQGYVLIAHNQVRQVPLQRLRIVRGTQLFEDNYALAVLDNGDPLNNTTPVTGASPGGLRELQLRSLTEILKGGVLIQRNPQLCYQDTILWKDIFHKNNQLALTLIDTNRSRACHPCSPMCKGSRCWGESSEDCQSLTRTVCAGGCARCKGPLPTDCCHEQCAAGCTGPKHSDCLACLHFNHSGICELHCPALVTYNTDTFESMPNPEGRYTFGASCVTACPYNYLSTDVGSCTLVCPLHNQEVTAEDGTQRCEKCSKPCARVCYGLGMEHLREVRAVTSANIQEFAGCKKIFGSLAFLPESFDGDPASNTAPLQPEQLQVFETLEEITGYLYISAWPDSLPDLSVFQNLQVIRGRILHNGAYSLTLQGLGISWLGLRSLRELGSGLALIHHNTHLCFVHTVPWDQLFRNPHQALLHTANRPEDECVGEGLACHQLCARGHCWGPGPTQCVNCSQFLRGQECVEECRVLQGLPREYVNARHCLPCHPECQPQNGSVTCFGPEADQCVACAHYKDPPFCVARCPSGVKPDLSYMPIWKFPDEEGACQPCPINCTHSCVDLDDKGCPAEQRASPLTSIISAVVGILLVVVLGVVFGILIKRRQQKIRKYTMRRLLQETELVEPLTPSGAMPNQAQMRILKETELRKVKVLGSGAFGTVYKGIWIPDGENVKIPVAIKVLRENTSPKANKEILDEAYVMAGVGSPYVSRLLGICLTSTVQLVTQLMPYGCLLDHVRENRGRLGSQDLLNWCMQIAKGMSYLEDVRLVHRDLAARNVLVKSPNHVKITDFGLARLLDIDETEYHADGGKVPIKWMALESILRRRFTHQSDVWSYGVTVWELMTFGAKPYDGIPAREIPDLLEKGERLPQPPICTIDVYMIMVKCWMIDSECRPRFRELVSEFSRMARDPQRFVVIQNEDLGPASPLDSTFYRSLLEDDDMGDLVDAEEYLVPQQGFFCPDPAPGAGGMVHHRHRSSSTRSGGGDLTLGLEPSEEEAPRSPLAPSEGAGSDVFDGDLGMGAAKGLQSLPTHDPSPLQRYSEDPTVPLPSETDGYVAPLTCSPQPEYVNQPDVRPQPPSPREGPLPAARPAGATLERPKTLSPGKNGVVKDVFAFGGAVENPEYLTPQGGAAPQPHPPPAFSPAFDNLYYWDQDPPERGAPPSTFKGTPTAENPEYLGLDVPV
structure (smiles),measurement,setting,value
CCC(C)NC(=O)c1cc(CC(C)C)on1 (stereo not given),viability,[1],84%
same,Her2 level,[2],111% (inactive)
same,viability,[3],84% (inactive)
same,viability,[4],95.5% (inactive)
same,viability,[5],83.6% (inactive)
same,differential viability (reversal),[6]; H69AR cells + 2 uM doxorubicin,-11.1% (inactive)
same,viability,[6]; [16],94.7%
same,viability,[6]; [17],83.6%
same,inhibition,[7],-0.26% (inactive)
same,inhibition,[8],18.3% (inactive)
same,growth inhibition,[9],-2.93% (inactive)
same,growth inhibition,[10],-0.685% (inactive)
same,viability increase,[11],1.13% (inactive)
same,viability,[12],102% (inactive)
same,viability,[13],103% (inactive)
same,inhibition,[14],-0.07% (inactive)
same,RAM network inhibition,[15],2.69% (inactive)
Cc1c(NC(=O)C2CCCCN2S(=O)(=O)c2ccc(Cl)cc2)c(=O)n(-c2ccccc2)n1C (stereo not given),viability,[1],112%
same,Her2 level,[2],120% (inactive)
same,viability,[3],112% (inactive)
same,viability,[4],90.1% (inactive)
same,viability,[5],91.3% (inactive)
same,differential viability (reversal),[6]; H69AR cells + 2 uM doxorubicin,-6.92% (inactive)
same,viability,[6]; [16],98.2%
same,viability,[6]; [17],91.3%
same,inhibition,[7],-3.47% (inactive)
same,inhibition,[8],-1% (inactive)
same,growth inhibition,[9],-2.56% (inactive)
same,growth inhibition,[10],-1.4% (inactive)
same,viability increase,[11],-1.13% (inactive)
same,viability,[12],96.9% (inactive)
same,viability,[13],103% (inactive)
same,inhibition,[14],0.76% (inactive)
same,RAM network inhibition,[15],-0.87% (inactive)
CCCn1c(OC)nc2c1c(=O)n(C)c(=O)n2C,viability,[1],89.5%
same,Her2 level,[2],88.5% (inactive)
same,viability,[3],89.5% (inactive)
same,viability,[4],83.2% (inactive)
same,viability,[5],94.4% (inactive)
same,differential viability (reversal),[6]; H69AR cells + 2 uM doxorubicin,0.235% (inactive)
same,viability,[6]; [16],94.1%
same,viability,[6]; [17],94.4%
same,inhibition,[7],-2.53% (inactive)
same,inhibition,[8],-2.5% (inactive)
same,growth inhibition,[9],-10.7% (inactive)
same,growth inhibition,[10],-9.12% (inactive)
same,viability increase,[11],0.06% (inactive)
same,viability,[12],107% (inactive)
same,viability,[13],97% (inactive)
same,inhibition,[14],2.22% (inactive)
same,RAM network inhibition,[15],2.06% (inactive)
CCSc1nc(O)c(CC)c(=O)n1C(C)CC (stereo not given),viability,[1],104%
same,Her2 level,[2],128% (inactive)
same,viability,[3],104% (inactive)
same,viability,[4],97.9% (inactive)
same,viability,[5],108% (inactive)
same,differential viability (reversal),[6]; H69AR cells + 2 uM doxorubicin,14.9% (inactive)
same,viability,[6]; [16],93.2%
same,viability,[6]; [17],108%
same,inhibition,[7],-6% (inactive)
same,inhibition,[8],-0.48% (inactive)
same,growth inhibition,[9],-9.35% (inactive)
same,growth inhibition,[10],-3.4% (inactive)
same,viability increase,[11],-0.54% (inactive)
same,viability,[12],98.6% (inactive)
same,viability,[13],93.7% (inactive)
same,inhibition,[14],-0.63% (inactive)
same,RAM network inhibition,[15],11.3% (inactive)
N#CCCN1CCN(S(=O)(=O)c2ccc(S(=O)(=O)NC3CCCC3)cc2)CC1,viability,[1],88.5%
same,Her2 level,[2],124% (inactive)
same,viability,[3],88.5% (inactive)
same,viability,[4],99.3% (inactive)
same,viability,[5],107% (inactive)
same,differential viability (reversal),[6]; H69AR cells + 2 uM doxorubicin,33.5% (inactive)
same,viability,[6]; [16],73.1%
same,viability,[6]; [17],107%
same,inhibition,[7],-3.46% (inactive)
same,inhibition,[8],-8% (inactive)
same,growth inhibition,[9],-9.39% (inactive)
same,growth inhibition,[10],-4.06% (inactive)
same,viability increase,[11],-0.87% (inactive)
same,viability,[12],101% (inactive)
same,viability,[13],100% (inactive)
same,inhibition,[14],2.69% (inactive)
same,RAM network inhibition,[15],3.21% (inactive)
CC1CCN(c2nc3c(c(=O)[nH]c(=O)n3C)n2CCSc2ncccn2)CC1,viability,[1],96.5%
same,Her2 level,[2],97% (inactive)
same,viability,[3],96.5% (inactive)
same,viability,[4],109% (inactive)
same,viability,[5],90.8% (inactive)
same,differential viability (reversal),[6]; H69AR cells + 2 uM doxorubicin,0.415% (inactive)
same,viability,[6]; [16],90.4%
same,viability,[6]; [17],90.8%
same,inhibition,[7],-4.4% (inactive)
same,inhibition,[8],-5.17% (inactive)
same,growth inhibition,[9],1.06% (inactive)
same,growth inhibition,[10],-2.73% (inactive)
same,viability increase,[11],-0.46% (inactive)
same,viability,[12],102% (inactive)
same,viability,[13],102% (inactive)
same,inhibition,[14],2.46% (inactive)
same,RAM network inhibition,[15],2.81% (inactive)
CCOC(=O)c1sc2nc(NC(=O)C3CCCCC3)sc2c1C,viability,[1],95.5%
same,Her2 level,[2],92.5% (inactive)
same,viability,[3],95.5% (inactive)
same,viability,[4],58.7% (inactive)
same,viability,[5],76.9% (inactive)
same,differential viability (reversal),[6]; H69AR cells + 2 uM doxorubicin,1.21% (inactive)
same,viability,[6]; [16],75.7%
same,viability,[6]; [17],76.9%
same,inhibition,[7],-0.4% (inactive)
same,inhibition,[8],-7.21% (inactive)
same,growth inhibition,[9],-4.09% (inactive)
same,growth inhibition,[10],-7.62% (inactive)
same,viability increase,[11],-0.22% (inactive)
same,viability,[12],89.1% (inactive)
same,viability,[13],95.2% (inactive)
same,inhibition,[14],3.21% (inactive)
same,RAM network inhibition,[15],4.73% (inactive)
O=C(CSc1nc2c(c(=O)n1-c1ccc(F)cc1)SCC2)NCC1CCCO1 (stereo not given),viability,[1],93.5%
same,Her2 level,[2],101% (inactive)
same,viability,[3],93.5% (inactive)
same,viability,[4],92.6% (inactive)
same,viability,[5],105% (inactive)
same,differential viability (reversal),[6]; H69AR cells + 2 uM doxorubicin,12% (inactive)
same,viability,[6]; [16],92.6%
same,viability,[6]; [17],105%
same,inhibition,[7],-2.4% (inactive)
same,inhibition,[8],-1.61% (inactive)
same,growth inhibition,[9],-8.12% (inactive)
same,growth inhibition,[10],-16.6% (inactive)
same,viability increase,[11],-3.46% (inactive)
same,viability,[12],98.2% (inactive)
same,viability,[13],90.9% (inactive)
same,inhibition,[14],1.46% (inactive)
same,RAM network inhibition,[15],5.77% (inactive)
CS(=O)(=O)N(Cc1ccco1)CC(O)Cn1c2ccccc2c2ccccc21 (stereo not given),viability,[1],93.5%
same,Her2 level,[2],71.5% (inactive)
same,viability,[3],93.5% (inactive)
same,viability,[4],76.8% (inactive)
same,viability,[5],80.5% (inactive)
same,differential viability (reversal),[6]; H69AR cells + 2 uM doxorubicin,-2.92% (inactive)
same,viability,[6]; [16],83.4%
same,viability,[6]; [17],80.5%
same,inhibition,[7],-3.9% (inactive)
same,inhibition,[8],-4.5% (inactive)
same,growth inhibition,[9],-6.72% (inactive)
same,growth inhibition,[10],-1.61% (inactive)
same,viability increase,[11],-4.51% (inactive)
same,viability,[12],72.2% (inactive)
same,viability,[13],74.5% (inactive)
same,inhibition,[14],1.9% (inactive)
same,RAM network inhibition,[15],1.64% (inactive)
COc1ccc(S(=O)(=O)N(C)C2CCN(C)CC2)cc1,viability,[1],108%
same,Her2 level,[2],98% (inactive)
same,viability,[3],108% (inactive)
same,viability,[4],93.2% (inactive)
same,viability,[5],93.4% (inactive)
same,differential viability (reversal),[6]; H69AR cells + 2 uM doxorubicin,11.1% (inactive)
same,viability,[6]; [16],82.3%
same,viability,[6]; [17],93.4%
same,inhibition,[7],-4.8% (inactive)
same,inhibition,[8],-2% (inactive)
same,growth inhibition,[9],-6.05% (inactive)
same,growth inhibition,[10],-10.2% (inactive)
same,viability increase,[11],-3.82% (inactive)
same,viability,[12],100% (inactive)
same,viability,[13],96.9% (inactive)
same,inhibition,[14],0.835% (inactive)
same,RAM network inhibition,[15],5.99% (inactive)

# — PubChem BioAssay
